Compounds without any hit were thinned out: in the full panel of roughly 83,000, 20% have a hit.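 Activity criterion: percent growth below 10, measured after cells in 96-well plates were exposed to a single compound concentration for 48 hours.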 Active and inactive are the calls of the source.
Test system: SF-268 CNS
Assay: NCI-60 one-dose screen, 48 h (100 = growth as untreated, 0 = no growth, -100 = all killed)
Settings: 10 µM unless noted

Compound	growth
O=C(NCc1cccnc1)c1ccc([N+](=O)[O-])o1	33% (inactive)
N#CC1=C(N)Oc2cc(N)ccc2C1c1ccc(F)cc1 (stereo unspecified)	81.9% (inactive)
O=c1[nH]c(-c2ccncc2)nc2sc3c(c12)CCCCCC3	83.5% (inactive)
CC1SC(c2cccc(Oc3ccccc3)c2)N(CCc2cccs2)C1=O (stereo unspecified)	-5.54% (active)
COc1ccc(-c2c(-c3cc4c(c(OC)c3OC)OCO4)noc2N)cc1	45.8% (inactive)
c1ccc(-c2n(Cc3ccc4ccccc4n3)c3ccccc3[n+]2Cc2ccc3ccccc3n2)cc1	5.9% (active)
O=S(=O)(Nc1ncccn1)c1ccc(Nc2ccc3nnc(-c4ccncc4)n3n2)cc1	98.3% (inactive)
CC(=O)c1cc(C)c(OC(=O)c2ccccc2)c(C)c1	107% (inactive)
Oc1ccccc1/C=N/Nc1nc2ccccc2s1	32.3% (inactive)
O=C1NC(=S)S/C1=C\c1cccc([N+](=O)[O-])c1	89.9% (inactive)
COCCOC1=C(Cl)C(=O)c2ccccc2C1=O	24.1% (inactive)
O=C1NC(=O)C(CSc2ccccc2)(c2ccccc2)N1 (stereo unspecified)	123% (inactive)
Clc1ccccc1Nc1ccc2nnc(-c3ccncc3)n2n1	101% (inactive)
COc1cc(CNCCCN2C(=O)c3ccc4c5c(ccc(c35)C2=O)C(=O)N(CCCNCc2cc(OC)c(OC)c(OC)c2)C4=O)cc(OC)c1OC	-31.8% (active)
O=C1C(OCCOc2ccccc2)=C(OCCOc2ccccc2)C(=O)c2ccccc21	77.2% (inactive)
COc1ccc(OC)c(C2C(C#N)=C(N)Oc3cc(O)ccc32)c1 (stereo unspecified)	98.2% (inactive)
